Data from PubChem BioAssay (NCI).
The panel holds about 79,000 compounds, 15% with a hit somewhere; the sample as a whole holds those more often. Values without a mark were called inactive. Calls of active or inactive are those of the source. No stated cut-off is given here; in the data, active means growth inhibition above about 70%; inactive means the rest.

Legend:
[1] = NCI Yeast Anticancer Drug Screen. Data for the rad50 strain (AID 155);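 further: 0% = growth of vehicle-only cultures of the same strain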; settings: S. cerevisiae rad50 strain growth inhibition, hits give high values
Method in brief: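 Yeast carrying a defined DNA repair defect were exposed to test compounds, and growth was compared with vehicle-treated controls to give percent inhibition.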

[2] = NCI Yeast Anticancer Drug Screen. Data for the mec2-1 strain (AID 157); settings: S. cerevisiae mec2-1 strain, hits give high values
Method in brief: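 Readout is yeast growth inhibition, normalised to vehicle-treated controls, in the mec2-1 strain exposed to compound.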

[3] = NCI Yeast Anticancer Drug Screen. Data for the sgs1 mgt1 strain (AID 161);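 further: 0% = growth of cultures given vehicle only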; settings: S. cerevisiae sgs1 mgt1 strain, hits give high values
Method in brief: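 Percent growth inhibition was derived by comparing compound-exposed mutant yeast with vehicle-exposed cultures. The strain carries alterations in DNA damage repair.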

[4] = NCI Yeast Anticancer Drug Screen. Data for the cln2 rad14 strain (AID 165);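 further: 0% = growth equal to vehicle treated cultures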; settings: S. cerevisiae cln2 rad14 strain, hits give high values
Method in brief: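 Relative to vehicle controls, growth inhibition of compound-treated cln2 rad14 yeast was recorded.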

[5] = NCI Yeast Anticancer Drug Screen. Data for the bub3 strain (AID 167); settings: S. cerevisiae bub3 mutant strain, hits give high values
Method in brief: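 Compounds were applied to a genetically altered yeast strain carrying a cell-cycle control defect. Growth inhibition was scored against vehicle-treated controls.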

[6] = NCI Yeast Anticancer Drug Screen. Data for the mlh1 rad18 strain (AID 175); settings: S. cerevisiae mlh1 rad18 strain growth inhibition, hits give high values
Method in brief: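 Test agents were incubated with a yeast strain of defined genotype (DNA damage repair defect). Inhibition of growth was derived by comparison with vehicle-exposed cultures.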

[7] = at 5.0 µM (retest, dose inferred, filed as 0.5)
[8] = at 50.0 µM (retest, dose inferred, filed as 5.0)

Row | SMILES | growth inhibition [1, 7] [%] | growth inhibition [1, 8] | growth inhibition ([1]; at 50.0 µM) | growth inhibition [2, 7] [%] | growth inhibition [2, 8] | growth inhibition ([2]; at 50.0 µM) | growth inhibition [3, 7] [%] | growth inhibition [3, 8] | growth inhibition ([3]; at 50.0 µM) | growth inhibition [4, 7] [%] | growth inhibition [4, 8] | growth inhibition ([4]; at 50.0 µM) | growth inhibition [5, 7] [%] | growth inhibition [5, 8] | growth inhibition ([5]; at 50.0 µM) | growth inhibition [6, 7] [%] | growth inhibition [6, 8] | growth inhibition ([6]; at 50.0 µM)
1 | COc1ccc(/C(Cl)=C(/c2ccc(O)cc2)c2ccc(OCCN(C)C)cc2)cc1 | 40 | 40% | 91.8% (active) | 32 | 32% | 87.7% (active) | 42 | 42% | 92.3% (active) | 34 | 34% | 89.3% (active) | 26 | 26% | 88.6% (active) | 27 | 27% | 88.8% (active)
2 | O=S(=O)(Nc1ccc2ccc3cccc4ccc1c2c34)c1ccccc1 | 7 | 25% | 57.6% | 3 | 12% | 34.9% | 6 | 45% | 62.2% | -8 | -7% | 17.6% | -4 | 19% | 56.9% | 6 | 55% | 71.2% (active)
3 | CCCCCCCN=C(N)c1ccc(C(=O)OC2CCCCC2)cc1 | -1 | 84% (active) | 96.8% (active) | 17 | 89% (active) | 98% (active) | 34 | 98% (active) | 99% (active) | 1 | 70% (active) | 96.4% (active) | 1 | 73% (active) | 97.5% (active) | 21 | 90% (active) | 99% (active)
4 | CCCCCCC(=O)Nc1ccc(OC(=O)CCCCCC)c(=O)cc1 | 8 | 99% (active) | 98.8% (active) | 36 | 100% (active) | 99.2% (active) | 33 | 99% (active) | 99.3% (active) | -14 | 99% (active) | 98% (active) | 15 | 99% (active) | 99.2% (active) | 26 | 99% (active) | 98.5% (active)
5 | CCCCOc1ccc(NC(=S)Nc2ccc(OCCN(CC)CC)cc2)cc1 | -4 | 45% | 63.6% | 28 | 70% (active) | 39.1% | 21 | 67% | 83.8% (active) | 4 | 35% | 80.8% (active) | 3 | 54% | 71% (active) | 35 | 71% (active) | 79.2% (active)
6 | O=C(CCCCCCCCCCc1ccccc1)c1ccc(Cl)cc1 | 7 | 76% (active) | 83.7% (active) | 5 | 79% (active) | 42.6% | 17 | 89% (active) | 93.7% (active) | 15 | 61% | 70.8% (active) | 13 | 72% (active) | 94.8% (active) | 16 | 80% (active) | 70.6% (active)
7 | COc1ccc(/C=C2\N=C(c3ccco3)OC2=O)cc1Br | 16 | 2% | -4.8% | -17 | -4% | 5.85% | -1 | 12% | 11% | 30 | 22% | 4.8% | 5 | 13% | 27.1% | -7 | -32% | 5.65%
8 | Cc1nc(N)nn1C | -1 | 10% | 2.9% | 0 | -2% | 6.1% | -3 | -1% | -3.55% | -4 | 0% | 6.7% | 0 | -2% | 44.2% | 1 | 2% | -0.4%
9 | O=C(Nc1ccc(C2=NCCN2)cc1)c1ccc(C(=O)Nc2ccc(C3=NCCN3)cc2)c(Cl)c1 | 42 | 97% (active) | 51.2% | 25 | 98% (active) | 78.7% (active) | 57 | 99% (active) | 76% (active) | 43 | 96% (active) | 80% (active) | 54 | 98% (active) | 68.5% | 35 | 95% (active) | 87.8% (active)
10 | CN(c1ccccc1)c1c2c(oc(=O)c1Cl)-c1ccccc1SC2 | 16 | 45% | 86% (active) | 12 | 8% | 46.2% | 13 | 40% | 62.4% | 7 | 32% | 10.9% | 0 | 85% (active) | 93.5% (active) | 7 | 96% (active) | 55%
